This passage reports PBM binding z-score results from the supplement of paper PMC6555819.

The assay has as its system PPARg DBDmut IVT, anti-PPARg (DBD mutation: PPARg1 K132A/R137A, NR concentration 270 nM). The experiment in a line: PBM binding z-score (relative to random genomic background probes); higher = stronger binding; sequences stand for … in GC…GCGATTGACAGCGTAGAATGAAGG
The essentials: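 The probes on custom Agilent 4×180K protein-binding microarrays were double-stranded, with 34-nt variable regions bearing direct-repeat seeds, single-nucleotide variants, half-site ablations and random human genomic background sequences. Incubation lasted 1 h with ligand-free nuclear receptor dimers in PBS pH 7.4, 2% milk, 0.02% Triton X-100, 1 mM DTT, 0.2 mg/mL BSA and 0.4 mg/ml salmon testes DNA. Antibodies against each partner (one per run) detected bound dimers, and fluorescence scans were regression-normalized. Binding z-scores take the random background probes as reference.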
In the case of CTCGAAAGGTCGGTTGAGGTGAGAATACGGATAA, the PBM binding z-score worked out at 0.0546. Next, TCTGCTAGGTCAGCTGGTCAGCTAACGAGCTGCC: -0.593; GCTTGTAGATCATGGTTAAGAAAGACTAAGCTAA: -0.0333; TCTGCTAGGTCAGTTTGTCAGCTAACGAGCTGCC: 0.15. With TCATATAGGTAAATGCTAGTTGAAAGTCCGATCT, the PBM binding z-score came to 1.1. In turn, TCTCGGAGGACACGTAAGGTCAGAGCTCGACATC came in with a PBM binding z-score of -0.877.

The sequence ATGTCTAGGTAAAGATAGTTCAGTGAATGCAAAT displayed a PBM binding z-score of 1.23. The result for TATACAGGGTCAAAGTCCAGAGTACGAATGTCGA reads 3.67; that for GGAACCAGGGCAAGTTGATAGCAGAGTTTGATGG, 1.22; that for CCTAGCAGGCCAGGGTCACTGAAGCATTTCGCTT, -1.48.

In turn, CGTCCAAGGTCAATGCTAGGACAGTGAAAGCATT had a PBM binding z-score of -0.465. Next, CCTACTGGGCCATTCATAGGTCATTGATCATATG: -0.204. Turning to CGAACTAGGTGATCCAGGACAGTGAATACATTGA, the PBM binding z-score came to 0.847. The result for ACTAGCAGGTCAAGTTTGGGTCACTCAAACAAAG reads 0.843. The sequence TCTCGTAGATCAAGCAGGTTAAGAAAGCCTGAGT yielded a PBM binding z-score of -0.106.

Sequence GCTGCTAGGTCAGTTTGGTCAGCTAACGGGTACG showed a PBM binding z-score of -0.221. Next, CCTACTGGGCCATCAGATCATTGATATCAACGTT: 0.0377; CCGAGTGGGGCAGAAAGGTTACCATACCATCCGG: -1.29; AGTCAAAGTTCACTAGGTAACCTAAGATTCAGCT: 0.943. The result for TCTAGCAGGCCCGAGGGTCACTCAAGAGGTACGG reads -0.801.

Regarding TCGACTAGGTTACCAATGGGGCATTCAGCTTTCT, the PBM binding z-score stood at 0.263. GCGACTGGGGCATCAGCAGGTTAGCATAACTTAA: the PBM binding z-score was -1.09.
